The values that follow come from PubChem BioAssay AID1508622 (National Center for Advancing Translational Sciences (NCATS), 2021).

The source made the active and inactive calls. Entries that show only a call come without a potency. Calls follow the shape of the dose curve; as a rule, active = well fitted activation curve with a large enough effect; inconclusive = small, poorly fitted or top-dose-only effect; inactive = no such curve, though single readings can be large or run the other way.
Potency is read from the fitted curve at half-maximal effect.

This experiment is described as follows: Confirmatory qHTS for Identification of Small Molecule Activators of Huntingtin-Antisense Promoter Activity. As to conditions: HEK293 HTT-AS promoter firefly luciferase reporter, 24 h; series mostly up to 57.5 µM. Put shortly:
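Activity normalized between vehicle control (0%) and zero RLU (-100%) from firefly luminescence (Dual-Glo). Compounds, up to 57.5 uM final, incubated 24 h at 37C on HEK293 reporter cells plated 24 h earlier.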
For orientation: In qHTS, concentration-response curves come from the screen itself.
Regarding `Cc1ccc(N2C(=O)C(CC(=O)Nc3ccccc3)N(CCC3=CCCCC3)C2=O)cc1` (stereo not drawn), the Potency is 6.75 µM (active).
The result for `COc1ccc(-c2noc(CSc3nc4ccccc4[nH]3)n2)cc1OC` reads “inactive”; that for `COc1ccc([C@@H]2CNC(=O)C2)cc1OC1CCCC1`, “inactive”; that for `Cc1cccc(N2CCN(S(=O)(=O)c3cc(C(=O)Nc4ccc(Oc5ccccc5)cc4)ccc3F)CC2C)c1` (stereo not drawn), “inactive”.
For `O=C(NC1CCCCC1)c1ccc(CSc2nc3cccnc3n2Cc2cccc(F)c2)cc1` the value was “inactive”; for `CC(=O)c1cccc(NS(=O)(=O)c2ccc3[nH]c4c(c3c2)CCCCC4)c1`, “inactive”; for `Cc1nc2cccnc2n1-c1cccc(C(=O)NCc2ccc(OC(C)C)cc2)c1`, “inactive”.
`Cc1ccccc1Nc1c(-c2cccnc2)nc2cccc(C)n12`: the Potency entry is “inactive”.
The result for `Cc1cccc(Nc2nc(Nc3cccc(C)c3)nc(N3CCOCC3)n2)c1` reads “inactive”; that for `Cc1ccc(CCNC(=O)c2cc3c(s2)-c2ccccc2OC3)cc1`, “inactive”; that for `COc1ccc(-c2noc(N3CCN(c4cccc(C)c4C)CC3)n2)cc1OC`, “inactive”.
For `COc1cc(CN(C(=O)COc2ccc(Br)cc2)c2ccccn2)cc(OC)c1OC` the value was “inactive”; for `O=C(Nc1cccc(Cl)c1)c1c(NC(=O)C(F)(F)F)sc2c1CCCC2`, “inactive”; for `CC(CNC(=O)c1ccc(CSc2nc3ccncc3n2Cc2ccc(F)cc2)cc1)c1ccccc1` (stereo not drawn), “inactive”.
For `Cc1ccc(S(=O)(=O)NCCc2csc(-c3ccc(Cl)cc3)n2)cc1` the value was “inactive”; for `COc1ccc(N2CCN(C(=O)c3cc4c(-c5ccccc5F)nn(C)c4s3)CC2)cc1`, “inactive”.
Regarding `COc1ccc(CCNC(=O)Cn2nc(C)c3c(C)n(-c4ccc(C)cc4)nc3c2=O)c(OC)c1`, the Potency entry was “inactive”.
The result for `Fc1ccc(-c2csc(=Nc3cccc(C(F)(F)F)c3)n2Cc2ccc3c(c2)OCO3)cc1` reads “inactive”; that for `COc1ccc(C(=O)Nc2cccc(-c3cn4ccsc4n3)c2)c(OC)c1`, 13.5 µM (active); that for `Cc1cc(N2CCCCC2)nc2ccc(NC(=O)/C=C/c3ccc(OC(C)C)cc3)cc12`, “inactive”.
The result for `Cc1oc(-c2ccc(C(=O)Nc3cccc(C(F)(F)F)c3)cc2)nc1CSc1ccccc1` reads “inactive”.
The result for `Cc1cc(-c2ccc(S(=O)(=O)Nc3cccc(C)c3C)s2)on1` reads “inactive”.
With `Cc1ccccc1OCC(=O)Nc1ccccc1C(=O)OCc1cc(=O)n2c(C)csc2n1`, the Potency entry was “inactive”.
The result for `COc1ccccc1CNC(=O)c1ccc(N2CCCC2)c(NC(=O)NCc2ccc(C)cc2)c1` reads “inactive”; that for `Cc1ccc(NC(=O)Cn2cc(S(=O)(=O)Cc3ccccc3)c3ccccc32)cc1C`, “inactive”; that for `CC(=O)c1ccc(N2CCN(c3ncnc4c3cnn4-c3cc(Cl)ccc3C)CC2)cc1`, “inactive”.
For `COc1ccc(-c2cc(C(=O)N3CCN(c4ccccc4OC)CC3)c3cc(C(C)C)ccc3n2)cc1` the value was “inactive”; for `COc1cccc(Cn2c(SCc3ccc(C(=O)N4CCC(C)CC4)cc3)nc3ccncc32)c1`, “inactive”; for `O=S(=O)(Nc1ccc(F)c(C(F)(F)F)c1)c1ccc(N2CCCCS2(=O)=O)cc1`, “inactive”.
The result for `CCN(CC)c1ccc(NC(=O)COCc2cc(-c3ccc4c(c3)OCO4)on2)c(C)c1` reads “inactive”.
On to `COc1cccc([C@@H](C)NCCCc2ccccc2Cl)c1`, for which the Potency entry was “inactive”.
For `COc1cc(C2C(C(=O)Nc3ccccc3C)=C(C)Nc3nc(SCc4cc(C)ccc4C)nn32)ccc1O` (stereo not drawn) the value was “inactive”; for `CCCCN1C(C(=O)c2ccccc2)=C(OC(=O)CC)c2ccccc2S1(=O)=O`, “inactive”.
For `COc1ccccc1N1CCN(C(CNC(=O)C(=O)NCc2cccnc2)c2cccnc2)CC1` (stereo not drawn) the value was “inactive”; for `O=C(CSc1ccc(-c2ccccn2)nn1)Nc1ccc(F)c(F)c1`, “inactive”; for `CSc1ccc(CCNC(=O)C2CCCN(S(=O)(=O)N(C)c3ccc(F)cc3)C2)cc1` (stereo not drawn), “inactive”.
On to `Cc1ccc(Cl)cc1N1CCN(C(=O)c2cnc(N3CCOCC3)c3ccccc23)CC1`, for which the Potency entry was “inactive”.
The result for `Cc1cc(C)cc(NC(=O)CCCn2c3ccccc3c(=O)c3ccccc32)c1` reads “inactive”.
